Consider 20 molecules from PubChem BioAssay (NCI).

The panel holds about 83,000 compounds, 20% with a hit somewhere; the sample as a whole holds those more often.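 Testing used 96-well plates and a 48-hour single-concentration exposure. Example: -40 means 40% of the starting cells died.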 The source made the active and inactive calls. Rule for the calls: active = growth percent below 10; inactive = the rest.

One assay concerns SK-OV-3 ovarian. Put plainly: NCI-60 one-dose screen, 48 h (100 = growth as untreated, 0 = no growth, -100 = all killed). The note with it: 10 µM.
As to `Cn1cc(-c2nnc(N)nc2-c2c[nH]c3ccccc23)c2cc(Br)cnc21`, the growth was 60.6% (inactive).

For `O=C(CC(=O)Nc1ccc(Oc2ncnc3scc(Nc4n[nH]c(=S)s4)c23)cc1)Nc1ccc(Cl)cc1`, the growth was 77.5% (inactive). On to `O=C1NC2C=CC=CC2/C1=C1/SC(=S)N(C2CC(=O)N(c3ccc(Br)cc3)C2=O)C1=O` (stereo unspecified), for which the growth is 99.1% (inactive). As to `CC1(C)CC(=O)C2=C(C1)N(Cc1ccc(C(=O)O)cc1)C1=C(C(=O)CC(C)(C)C1)C2c1ccc(Cl)cc1`, the growth was 101% (inactive).

For the molecule `Cc1ccc2c(c1)C(=O)/C(=C/c1c[nH]c3ccccc13)S2`, the growth is 84.4% (inactive). Still for that read-out and setting: for `COc1cc(C2CC(c3ccc(Oc4ccc(Cl)cc4)cc3)=NN2c2nc(-c3ccc(Cl)cc3)c(C#N)c(N3CCOCC3)n2)cc(OC)c1OC` (stereo unspecified) the value was 102% (inactive); for `O=C(Nc1ccc(OCC(=O)c2ccc(Cl)cc2)cc1)Nc1ccc(Cl)c(C(F)(F)F)c1`, 33% (inactive); for `Cc1ccc2sc3c(c2c1)Oc1nc[nH]c(=O)c1C3c1cccc(F)c1` (stereo unspecified), 93.5% (inactive). On the same count and under the same terms, the figure for `Cc1ccc(COc2ccc(NC(=O)Nc3ccc(Cl)c(C(F)(F)F)c3)cc2)cc1` is 97.1% (inactive).

Take `COc1ccc(C(=O)COc2ccc(NC(=O)Nc3ccccc3)cc2)cc1`: the growth is 105% (inactive). Regarding `O=C(CC(=O)Nc1ccc(Oc2ncnc3scc(Nc4n[nH]c(=S)s4)c23)cc1)Nc1ccc(Br)cc1`, the growth is 98.4% (inactive). On the same count and under the same terms, for `O=C1NC(=S)S/C1=C\c1cn(-c2ccccc2)nc1-c1ccc([N+](=O)[O-])cc1` the value was 6% (active); for `O=C(CSc1nc2ccccc2c(=O)n1-c1ccc(Cl)cc1)Nc1ccc(-c2nc3ccc([N+](=O)[O-])cc3[nH]2)cc1`, 40.2% (inactive).

In a further assay the test system is IGROV1 ovarian. Described as above. As to conditions: 10 µM.
With `Cc1cc(N=C2NC(=O)S/C2=C\c2ccc(F)cc2)n[nH]1`, the growth is 25.3% (inactive). As for `Cn1cc(-c2nnc(N)nc2-c2c[nH]c3ccccc23)c2cc(Br)cnc21`, the growth was 35.6% (inactive).

Regarding `O=C(CC(=O)Nc1ccc(Oc2ncnc3scc(Nc4n[nH]c(=S)s4)c23)cc1)Nc1ccc(Cl)cc1`, the growth is 62.2% (inactive). On to `CC1(C)CC(=O)C2=C(C1)N(Cc1ccc(C(=O)O)cc1)C1=C(C(=O)CC(C)(C)C1)C2c1ccc(Cl)cc1`, for which the growth is 107% (inactive). On the same count and under the same terms, the figure for `Cc1ccc2c(c1)C(=O)/C(=C/c1ccc([N+](=O)[O-])cc1)S2` is 63.8% (inactive); for `O=C(CSc1nc2ccccc2c(=O)n1-c1ccc(Cl)cc1)Nc1ccc(-c2nc3ccccc3[nH]2)cc1` it is 53.2% (inactive). As to `COc1cc(C2CC(c3ccc(Oc4ccc(Cl)cc4)cc3)=NN2c2nc(-c3ccc(Cl)cc3)c(C#N)c(N3CCOCC3)n2)cc(OC)c1OC` (stereo unspecified), the growth was 106% (inactive). Same read-out and setting: for `O=C(Nc1ccc(OCC(=O)c2ccc(Cl)cc2)cc1)Nc1ccc(Cl)c(C(F)(F)F)c1` the value was 39.9% (inactive); for `Cc1cc(N=C2NC(=O)/C(=C/c3cc(C(C)(C)C)c(O)c(C(C)(C)C)c3)S2)n[nH]1`, 14.4% (inactive). For the molecule `COc1cccc(C(=O)CSc2nc(-c3ccc(OCc4ccccc4)c(OC)c3)c(C#N)c(=O)[nH]2)c1`, the growth is 106% (inactive). As to `COc1ccc(C(=O)COc2ccc(NC(=O)Nc3ccccc3)cc2)cc1`, the growth was 94.8% (inactive).

For `CCn1c(SCC(=O)Nc2ccc(-c3nc4ccccc4[nH]3)cc2)nc2ccccc2c1=O`, the growth was -52.5% (active). On to `O=C(Nc1ccc(OCc2ccc(F)cc2)cc1)Nc1ccc(Cl)c(C(F)(F)F)c1`, for which the growth is 43.6% (inactive).
